PubChem BioAssay (NCI)
The panel holds about 83,000 compounds, 20% with a hit somewhere; the sample as a whole holds those more often.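 Treatment: one concentration, 48 hours, 96-well format. Scoring: percent growth, with anything below 10 considered active.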 Unmarked numbers belong to inactive results. The source made the active and inactive calls.

Tested on: UO-31 renal
Test: NCI-60 one-dose screen, 48 h (100 = growth as untreated, 0 = no growth, -100 = all killed)
Settings: 10 µM unless noted

| Compound | growth |
| --- | --- |
| Nc1c(C(=O)Nc2cccc(Cl)c2Cl)sc2nc3c(cc12)C(=O)CCC3 | 78.8% |
| COc1cc(C2C=C(C)N=C3SC(C)=NN32)cc(OC)c1OC (stereo not given) | 72% |
| Nc1c(C(=O)Nc2cccc(C(F)(F)F)c2)sc2nc3c(cc12)CCCCCC3 | -2.04% (active) |
| O=Nc1c(-c2c(O)[nH]c3ccc([N+](=O)[O-])cc23)[nH]c2ccc(O)cc12 | -1.14% (active) |
| c1cc(-c2ccc3c(c2)OCO3)n2nccc2n1 | 90.9% |
| Nc1c(C(=O)Nc2cccc([N+](=O)[O-])c2)sc2nc3c(cc12)C(O)CCC3 (stereo not given) | 69% |
| CCn1cc(C(=O)O)c(=O)c2cc(F)c(N3CCN(S(=O)(=O)c4ccc(Cl)cc4Cl)CC3)cc21 | -13.4% (active) |
| CN1C(=O)[C@H]2c3c1cccc3[C@@]13NC(=O)O[C@H]1[C@H](CCC3(C)C)C2(C)C | 84.6% |
| CN1CCN(c2ccc3cc(-c4nc5ccccc5[nH]4)c(=O)oc3c2)CC1 | 65.5% |
| Cc1ccc(Cn2c(-c3nonc3N)nc3ccccc32)cc1 | 66.2% |
| CCc1cccc(C)c1NC(=O)c1sc2nc3c(cc2c1N)C(=O)CCC3 | 50.1% |
| COc1cc(-c2cc(/C=C3\CCCCC3=O)[nH]n2)cc(OC)c1OC | 80.8% |
| FC(F)(F)c1cccc(-n2nnc3cnc(Nc4ccc(N5CCCCC5)cc4)nc32)c1 | 100% |
| Cc1ccc(OCCn2c(C)nn(-c3ccc(Cl)cc3)c2=O)cc1 | 83.9% |
| CN1CCN(CCCOc2ccc3nc(Nc4ccc(C(F)(F)F)c(Cl)c4)ccc3c2)CC1 | -8.8% (active) |
